Data from PubChem BioAssay AID493192 (National Center for Advancing Translational Sciences (NCATS), 2011).
Results filed as inconclusive are left out. A call without a number means that no potency is given here. Calls of active or inactive are those of the source. Calls follow the shape of the dose curve; as a rule, active = well fitted activation curve with a large enough effect; inconclusive = small, poorly fitted or top-dose-only effect; inactive = no such curve, though single readings can be large or run the other way.

Test: qHTS Assay for Identifying a Potential Treatment of Ataxia-Telangiectasia: Hit Validation;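 also: phospho-KAP1 level by AlphaLISA as a proxy for ATM-like kinase activity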
Conditions: Ataxia-telangiectasia cell-based hit validation qHTS, in ATM-null A-T patient fibroblasts; series mostly up to 76.9 µM
Outline: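 KAP-1 phosphorylation was read by AlphaLISA as a measure of ATM-like activity in ATM-null F2112 fibroblasts. Compounds spanned up to 76.7 uM final, with 60 min exposure at 37C and a 6 hr detection incubation at 25C.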
Potency is read from the fitted curve at half-maximal effect.

Compound	Potency
O=c1c(-c2ccc(Cl)cc2)c[nH]n1-c1ccccc1	inactive
CCOc1ccc(NC2=NCC(=O)N2Cc2cccs2)cc1	inactive
CC(C)NC(=O)c1ccc(COc2ccc(C(C)(C)C)cc2)o1	inactive
Cc1ccc(C2(C)NC(=O)N(CC(=O)Nc3ccccc3N3CCCC3)C2=O)cc1 (configuration not stated)	inactive
Cn1cnc([N+](=O)[O-])c1SCCO	inactive
CC1CCCC(C)N1CCCNC(=O)Cn1ncc2c3ccccc3n(C)c2c1=O (configuration not stated)	23.2 µM (active)
O=C(NC12CC3CC(CC(C3)C1)C2)c1cccc(OC(F)F)c1	inactive
O=C(Nc1ccccc1Oc1ccccc1)c1cccs1	41.2 µM (active)
COc1cccc(/C=N/NC(=O)c2cc3cc([N+](=O)[O-])ccc3s2)c1O	51.9 µM (active)
Cc1ccc(OCC(=O)N(Cc2cccs2)C2CCS(=O)(=O)C2)cc1C (configuration not stated)	inactive
CN(CCc1ccccn1)C(=O)c1cc(COc2ccc(F)cc2F)on1	inactive
CCN(CC)S(=O)(=O)c1ccc(Cl)c(NC(=O)CCCCl)c1	inactive
COc1ccc(-c2nn(C)c(=O)[nH]2)cc1	inactive
COc1cc(CCC(=O)OCC(=O)N2CCc3ccccc32)cc(OC)c1OC	inactive
CCOc1ccccc1CNC(=O)Cn1c(=O)oc2ccccc21	23.2 µM (active)
CC(=O)NNC(=O)CN1C(=O)/C(=C/c2ccccc2)SC1=S	inactive
OC(COC(c1ccc(F)cc1)c1ccc(F)cc1)CN1CCCC1 (configuration not stated)	inactive
Cc1ccc(-c2noc(CCC(=O)NC3CCN(Cc4ccccc4)CC3)n2)cc1	inactive
C=CCN1C(=O)/C(=C/C(=O)OC)S/C1=N\NC(=O)c1ccccc1	inactive

Compound	Potency
N=c1ccn(Cc2ccc([N+](=O)[O-])cc2)cc1	inactive
CCOc1cccc(/C=C/c2ccc3cccc(O)c3n2)c1OC	32.8 µM (active)
O=C(Nc1cnn(C23CC4CC(CC(C4)C2)C3)c1)c1cnn2cccnc12	inactive
CCN(CC)c1ccc2c(Cl)c(Br)c(=O)oc2c1	36.8 µM (active)
CCOc1cccc(C(=O)Nc2ccccc2N2CCN(C(=O)C(C)C)CC2)c1	inactive
COc1ccc(C(=O)CSc2nc3ncccc3[nH]2)cc1OC	inactive
CNC(=S)N(CCc1c(C)[nH]c2ccc(Cl)cc12)Cc1cccnc1	inactive
Cc1ccc(NC(=O)CSc2nnc([C@H](C)NC(=O)OC(C)(C)C)o2)c(C)c1	26 µM (active)
CCOC(=O)C1=C(O)C(=O)N(Cc2ccccc2)C1	inactive
CC1CC(C)CN(C(=O)COC(=O)c2c[nH]c3ccccc23)C1 (configuration not stated)	inactive
N#C/C(=C/c1ccc(F)cc1)C(N)=S	inactive
O=C(O)CCC(=O)NN1C(=O)c2ccccc2NC1c1ccco1 (configuration not stated)	inactive
O=C(C(c1ccccc1)c1ccccc1)N1CC[C@@]2(O)CCCC[C@H]2C1	inactive
COc1ccc(CCNC(=O)C2CCN(S(=O)(=O)c3ccc(OC)c(OC)c3)CC2)cc1OC	inactive
COc1cccc(CN(C)CC(=O)NCc2ccc(F)cc2)c1OC	inactive
CCS(=O)(=O)c1ccc(C(=O)Nc2ccccc2)c(Cl)c1Cl	29.2 µM (active)
COc1cc(C(=O)NCCC(=O)NCCCN2CCCCC2)cc(OC)c1OC	inactive
Oc1cccc(NC(=S)N=Nc2c(O)[nH]c3ccccc23)c1	inactive
